# Experimental data reported in PubChem BioAssay AID686935 (National Center for Advancing Translational Sciences (NCATS), 2013).
# Inconclusive results are not listed. Entries that show only a call come without a potency. Calls of active or inactive are those of the source. Calls follow the shape of the dose curve; as a rule, active = well fitted curve in the direction sought with a large enough effect; inconclusive = small, poorly fitted or top-dose-only effect, or another doubt; inactive = no such curve, though single readings can be large or run the other way.
# Test: qHTS Assay for Lipid Storage Modulators: CytotoxicityAssay against Probe and Analogs
# Conditions: 3T3-L1 adipocytes cytotoxicity, imaging cell count; series mostly up to 20 µM
# Text: Storing lipids as a reservoir for energy or the anabolism of elementary metabolites is a common feature of probably all cells and is conserved from bacteria to humans. The universal cellular lipid storage organelle is the so-called lipid storage droplet (LD). Although ubiquitous, LDs share a simple structure composed of a hydrophobic core that harbors the storage lipids, which is shielded by a droplet-specific phospholipid monolayer to which proteins are attached. The current model of LD biogenesis involves an incorporation of the lipid core into the membrane leaflets of the endoplasmic reticulum (ER) followed by a subsequent budding-like maturation of a LD, which ultimately pinches off. Once released, LD volume can increase by localized lipogenesis or fusion of existing droplets. Storage lipids are re-mobilized enzymatically by lipase activity. Lipase regulation in the adipocyte is heavily studied and involves multiple components including catecholamine signaling, the LD-associated proteins Perilipin and comparative gene identification-58 (CGI-58) and at least two lipases named hormone sensitive lipase (HSL) and adipocyte triglyceride lipase (ATGL). LD regulation outside of the adipocyte is poorly understood and only few components are known. However, there is an urgent need to learn more about ectopic fat depots as mislocalized storage of lipids, for example in the liver or muscle, is an eminent health problem associated with insulin resistance or the metabolic syndrome. We developed a laser-scanning cytometer assay to enable 1,536-well screening and combined the results of the small molecules screen with an RNAi database based on lipid storage. In this assay we tested analogs of the probe in a cytotoxicity assay. NIH Molecular Libraries Probe Production Centers Network [MLPCN] NIH Chemical Genomics Center [NCGC] MLPCN Grant: MH085686 Assay Submitter (PI): Mathias Beller, Max-Planck-Institut fur Biophysikalische Chemie
# 3T3-L1 cells were obtained from ATCC (CL-173). Pre-adipocyte medium (PM-1),differentiation medium (DM-2) and after adipocyte medium (AM-1) were purchased from Zen-Bio (# PM-1-L1, DM-2-L1, AM-1-L1). […] of PM-1containing 3,000 cells was dispensed into each well of a 96-well plate (Corning, #3340), and the assay plates were incubated at 37 °C, 95% humidity and 5% CO2 for 3-5 days. The differentiation of pre-adipocyte to adipocyte was induced by removing the pre-adipocyte medium and replacing with […] of differentiation medium. […] of compounds at different concentrations dissolved in differentiation medium were added to the assay plates, along with medium exchange for differentiation to test their effects on adipocyte differentiation. The final DMSO concentration was 0.5%. Triacsin C (Sigma-Aldrich T-4540), an inhibitor of long-chain fatty acyl CoA synthetase that blocks synthesis of triglycerides, was used as a positive control for lipid under-storage. After 3 days, differentiation medium was replaced with 200ul of adipocyte maintenance medium and assay plates were incubated for 4 days. Cells were then fixed using4% of paraformaldehyde in PBS for 30 minutes at room temperature, washed 3 times with PBS buffer. Finally, the cells were stained using […] of PBS containing BODIPY lipid dye 493/530 (1:2000 -, Life Technologies, # D-3922), Hoechst 33342 (1:1000, Life Technologies, #H3570) and CellMask deep red dye (1:10,000 , Life Technologies, #H32721). Images were acquired using InCell 2000 (GE), number of cells, number of lipids, size of lipids and cells were analysis using GE Investigator software.
row,SMILES,Potency
1,CCOc1ccc(CCNC(=O)c2cc3sccc3n2Cc2ccccn2)cc1OCC,inactive
2,CCOc1ccc(CCNC(=O)c2cccc(C(=O)c3ccccc3)c2)cc1OCC,inactive
3,CCOc1cc(F)c(CCNC(=O)c2cc3sccc3n2Cc2ccccc2)cc1OCC,inactive
4,CCOc1cc(CCNC(=O)c2cc3sccc3n2Cc2ccccc2)cc(F)c1OCC,7.08 µM (active)
5,CCOc1ccc(CCNC(=O)c2cc3sccc3n2Cc2ccccc2)cc1OCC,inactive
6,CCOc1ccc(CCNC(=O)c2cc3ccccc3o2)cc1OCC,inactive
7,CCOc1ccc(CCNC(=O)c2ccnn2Cc2cccc(C)c2)cc1OCC,inactive
8,CCOc1ccc(CCNC(=O)c2cc3sccc3n2Cc2ccncc2)cc1OCC,inactive
9,CCn1c(C(=O)NCCc2ccc(OC)cc2)cc2sccc21,inactive
10,CCOC(=O)C1CCN(C(=O)C(C)(C)NC(=O)Nc2ccc(-c3ccccc3)cc2)CC1,inactive
11,CCOc1ccc(CCNC(=O)c2cc3sccc3n2C)cc1OCC,inactive
12,CC(C)Oc1ccc(CCNC(=O)c2cc3sccc3n2Cc2ccccc2)cc1OC(C)C,inactive
